This is a sample that favours compounds with a hit; in the whole collection about 3.7% have one here.
tim10-1 inh = tim10-1 yeast growth inhibition; S. cerevisiae tim10-1 ts strain growth, BacTiter-Glo, 24 h; inhibition, % at 20 µM; actives 2.2% (n = 330,000);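 active = inhibition of at least 40%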;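 also: mutant grown at 25 °C; 0% = DMSO wells with yeast and 100% = wells holding no yeast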
TIM10 inh = TIM10 yeast growth inhibition. S. cerevisiae TIM10 strain growth, BacTiter-Glo luminescence, 24 h. inhibition, % at 10 µM. actives 1.4% (n = 330,000);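 active = inhibition of 40% or more at the single tested concentration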;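 also: wild-type TIM10 isogenic control strain grown at permissive 25 °C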
NALP3 yeast inh = inhibitors of NALP3 inflammasome in yeast; Yeast reconstituted NLRP3/ASC/caspase-1, beta-gal luminescence, 24 h; inhibition, % at 10 µM; actives 0.39% (n = 330,000); AID 2825;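 active = inhibition of 50% or more; inactive = inhibition below 50%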;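 also: plate controls were induced DMSO wells for no effect and uninduced yeast grown without galactose for full effect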
tim23-1 inh = inhibits growth of tim23-1 mutant yeast | actives 1.3% (n = 330,000) | AID 463212 | S. cerevisiae tim23-1 growth, BacTiter-Glo luminescence, 24 h | inhibition, % at 20 µM;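 active = growth inhibition of the mutant yeast at or above 50%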;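 also: temperature-sensitive mutant grown at 25 °C; plate controls were DMSO-treated mutant yeast for no effect and medium wells lacking yeast for full effect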
PfHsp90 yeast 2 = inhibits growth of yeast expressing Plasmodium falciparum Hsp90; S. cerevisiae expressing PfHsp90, BacTiter-Glo ATP, 48 h; yeast lacking PDR1 and PDR3 efflux regulators; inhibition, % at 9.4 µM; actives 0.32% (n = 310,000); AID 504621;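 active = every replicate shows inhibition above about 80%, whatever the replicate mean, limit read from the data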;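 also: 0% = DMSO neutral controls and 100% = 20 µM radicicol positive controls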
tim23-1 confirm = confirmation of tim23-1 mutant yeast growth inhibitors. inhibition, % at 20 µM. S. cerevisiae tim23-1 growth, BacTiter-Glo luminescence, 24 h. AID 463218. actives 83% (n = 4,400). shares compounds with tim23-1 inh;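 active = inhibition above about 39% in either of two replicate wells at 20 µM, limit read from the data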;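 also: temperature-sensitive tim23-1 mutant grown at 25 °C; 0% = DMSO wells with yeast and 100% = medium wells without yeast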
The depositor's hits bear a star; x = no result shown.

SMILES	tim10-1 inh	TIM10 inh	NALP3 yeast inh	tim23-1 inh	PfHsp90 yeast 2	tim23-1 confirm
Fc1cccc(NC(=S)NNc2ccccc2)c1	12.8	18.5	19.4	59.5*	1.8	-18.4
O=C(CSc1cccc[n+]1[O-])c1cc(Cl)ccc1Cl	9.8	6.8	3.2	59.3*	-4.8	76.8*
CC1CC(C)(C)CC2(C1)NC(=O)N(CC(=O)NC1CCCc3ccccc31)C2=O (stereo not drawn)	2.0	2.6	1.8	1.6	8.3	x
Cc1ccc(C(=O)SC2=NCCS2)cc1	2.7	25.8	11.0	73.2*	25.1	49.3*
CC(NC(=S)NC(=O)c1ccccc1)c1ccccc1 (stereo not drawn)	27.8	0.6	3.9	50.3*	7.1	41.5*
COc1ccccc1NC(=O)CSCc1cc(=O)n2c(C)csc2n1	13.2	-1.2	5.2	7.4	-5.6	x
N=c1c2c(-c3ccccc3)c(-c3ccccc3)n(Cc3ccco3)c2ncn1Cc1ccccc1	30.1	31.4	23.6	86.5*	15.9	58.7*
Cc1nn(-c2ccccc2)c(C)c1/C=N/NC(=O)c1cc(C23CC4CC(CC(C4)C2)C3)[nH]n1	23.6	31.8	22.2	52.6*	-6.5	47.2*
O=C(Nc1ccc(Cl)cc1)c1nc[nH]c1C(=O)N1CCN(c2ccccc2)CC1	6.2	11.3	21.4	-2.3	3.2	x
O=C(Nc1ccc(C(F)(F)F)cc1Cl)c1ccc(Cn2cc(Br)cn2)o1	36.6	7.4	22.9	23.6	-38.1	x
CC1CCC(NC(=O)c2cc(C3CC3)nn2-c2ccccc2)CC1 (stereo not drawn)	37.9	14.0	22.1	50.5*	11.0	45.5*
O=C(NN=C1CCCCCC1)c1ccc2c(c1)OCO2	3.3	5.9	7.3	-5.9	6.1	x
Oc1ccc(Br)cc1C=Nc1ccc2c3c(cccc13)CC2	21.3	21.1	12.5	63.5*	31.6	60.4*
COc1cccc(CN2C(=O)C(C)Oc3ccccc32)c1 (stereo not drawn)	9.9	-2.2	3.5	-2.9	-10.0	x
CCOC(=O)N1CCC(NC(=O)c2oc3c(C)c(C)ccc3c2C)CC1	36.9	29.7	19.7	59.8*	-3.8	58.1*
COc1cccc(N=Nc2ccc(O)c3ncccc23)c1	-23.2	38.2	37.9	61.5*	102.1*	55.8*
CC(=O)c1cccc(NC(=O)NC(C)c2ccncc2)c1 (stereo not drawn)	17.4	3.7	-8.9	5.8	12.3	x
O=S(=O)(Nc1ccc(Cl)cc1)c1ccc(N2CCOCC2)c(NC(=S)NCCN2CCOCC2)c1	-7.0	-0.1	14.5	3.2	x	x
Nc1ccc(N=Nc2ccccc2)c2cccnc12	36.4	20.7	43.5	58.6*	-41.7	50.5*
Cn1ccnc1SCC(=O)n1c2c(c3ccccc31)CCCC2	29.1	38.6	-1.0	50.8*	-7.3	41.5*
COc1ccccc1CNC(=O)CCCn1nc(C)c2c(C)n(-c3ccccc3)nc2c1=O	35.2	6.4	4.9	30.6	16.0	x
COc1ccc(CCN(/C=C2\Sc3ccccc3C2=O)C(C)=O)cc1OC	14.9	20.9	0.9	50.4*	x	51.9*
O=S(=O)(Cc1ccc(Cl)cc1)N1CCN(Cc2ccc3c(c2)OCO3)CC1	-3.9	-24.4	25.7	-19.5	4.7	x
O=C(Cc1ccccc1)NNC(=O)Nc1cccc(Cl)c1	-4.5	8.8	-1.1	51.3*	1.9	10.9
CCc1ccc(C2c3[nH]c4ccccc4c3CCN2C(=O)c2cc(C)nn2C)cc1 (stereo not drawn)	31.5	2.2	19.4	13.2	-8.0	x
SMILES	tim10-1 inh	TIM10 inh	NALP3 yeast inh	tim23-1 inh	PfHsp90 yeast 2	tim23-1 confirm
C/C(N)=C(/C#N)C(=O)CSc1nc2ccccc2c(=O)n1Cc1ccc(C)cc1	29.2	18.5	3.4	57.2*	-7.9	34.9
O=C(Nc1cccc(-c2ccc(N3CCCCC3)nn2)c1)c1ccc(Br)o1	37.5	19.1	17.5	53.5*	-23.0	58.7*
CN1CCc2c(sc(NC(=O)C3CCN(S(=O)(=O)c4cccs4)CC3)c2C(N)=O)C1	-3.9	-0.9	6.1	-12.6	10.8	x
CCN(CC)C(=O)N1CCC(NC(=O)c2ccc(C(C)(C)C)cc2)CC1	28.7	15.0	-6.0	-36.4	x	x
O=C(O)C(c1ccccc1)N1C(=O)/C(=C/c2cccs2)SC1=S (stereo not drawn)	-12.4	6.0	-5.1	16.2	5.2	x
O=C(c1cc(-c2ccc(O)cc2)on1)N1CCc2ccccc2C1	26.6	7.3	27.0	72.4*	-20.3	56.1*
CCN1C[C@@H]2[C@@H]3C(=O)N(Cc4ccccc4)C(=O)[C@@H]3[C@](C)(C1=O)N2C(=O)c1ccc(F)cc1	x	x	x	x	-8.9	x
COc1cccc(-c2sc3ccccc3c2-c2ccc(OCCN3CCCCC3)cc2)c1	-31.5	6.9	40.5	70.4*	29.0	-11.8

Assay outcomes: PubChem BioAssay, several laboratories
